Compound activity deposited in PubChem BioAssay by National Center for Advancing Translational Sciences (NCATS).
A selection: hits, their analogues and other compounds. The true share with any hit is near 6.9%.
KB-3-1 cytotox: KB-3-1 parental cell cytotoxicity; Potency, µM (top dose mostly 46.1 µM), hits mostly cytotoxic; AID 1347075; 400,000 tested, 1.4% active; KB-3-1 viability, CellTiter-Glo ATP luminescence, 72 h; further: potency means the concentration at half of the fitted maximal effect; on the % scale 0 is the no-effect control and ±100 the full control effect; nearly all actives have a fitted effect of over 60% in size
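Parental KB-3-1 viability, qHTS format: 72 h compound exposure, 37 °C; CellTiter-Glo; media-only wells and DMSO plates as controls; concentration-effect fits on corrected data.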
SW480 rereplic: inducers of DNA re-replication in SW480 colon cancer cells; SW480 DNA re-replication, Hoechst DNA content imaging, 48 h; Potency, µM (highest dose often 46.1 µM), without a hit: top-dose re-replication activation, most hits filed as activators; 340,000 tested, 1.8% active; AID 624297; further: potency means the concentration at half of the fitted maximal effect; % of control where 0% means no effect; nearly all actives have a fitted effect of over 55% in size
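DNA re-replication was detected as more nuclei of elevated Hoechst intensity after 48 hr exposure to compound (23 nL pinned per well of 250 cells).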
MCF10A rerep: induces DNA re-replication in MCF 10a normal breast cells; MCF 10A DNA re-replication, Hoechst nuclear intensity, 48 h; Potency, µM (titrated, usually from 46.1 µM), inactives show top-dose activity, positive = re-replication, actives largely listed as activators; 350,000 tested, 2.9% active; AID 624296; further: potency means the concentration at half of the fitted maximal effect; % of control where 0% means no effect; nearly all actives have a fitted effect of over 50% in size
Giardia killer: Giardia lamblia killing | Giardia lamblia trophozoite viability | activity change, % at 7.66 µM, hits read low | 340,000 tested, 0.15% active | AID 540267; in the data active means activity change below about -80%; inconclusive means between about -30% and that limit;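 further: parasites exposed to compound for two days anaerobically before the ATP read; on the % scale 0 is the no-effect control and ±100 the full control effect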
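Viability, read as ATP luminescence: trophozoites at 100 cells/well, compound added, 48 hrs anaerobic at 37 deg C, then 15-30 min room-temperature development before reading.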
KB-V1 MDR tox: KB-V1 MDR subline cytotoxicity | KB-V1 MDR cells viability, CellTiter-Glo, 72 h | Potency, µM (series often up to 46.1 µM), hits mostly cytotoxic | 400,000 tested, 3.4% active | AID 1347076; further: potency means the concentration at half of the fitted maximal effect; on the % scale 0 is the no-effect control and ±100 the full control effect; nearly all actives have a fitted effect of over 60% in size
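KB-V1 MDR subline cells in DMEM (phenol-red free, 10% FBS) exposed to compounds in qHTS concentration series for 72 h at 37 degrees C. Viability read by CellTiter-Glo luminescence; concentration-effect curves fitted after normalization and correction.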
ASM inhibitor: inhibitors of human secretory acid sphingomyelinase; 340,000 tested, 0.006% active; placental ASM, HMU-PC fluorogenic substrate, 60 min; Potency, µM (doses to about 57.5 µM), for inactives: at the highest dose activity change, negative = inhibition, most hits filed as inhibitors; further: potency means the concentration at half of the fitted maximal effect
Target sequence (P17405 47-631 limits assumed): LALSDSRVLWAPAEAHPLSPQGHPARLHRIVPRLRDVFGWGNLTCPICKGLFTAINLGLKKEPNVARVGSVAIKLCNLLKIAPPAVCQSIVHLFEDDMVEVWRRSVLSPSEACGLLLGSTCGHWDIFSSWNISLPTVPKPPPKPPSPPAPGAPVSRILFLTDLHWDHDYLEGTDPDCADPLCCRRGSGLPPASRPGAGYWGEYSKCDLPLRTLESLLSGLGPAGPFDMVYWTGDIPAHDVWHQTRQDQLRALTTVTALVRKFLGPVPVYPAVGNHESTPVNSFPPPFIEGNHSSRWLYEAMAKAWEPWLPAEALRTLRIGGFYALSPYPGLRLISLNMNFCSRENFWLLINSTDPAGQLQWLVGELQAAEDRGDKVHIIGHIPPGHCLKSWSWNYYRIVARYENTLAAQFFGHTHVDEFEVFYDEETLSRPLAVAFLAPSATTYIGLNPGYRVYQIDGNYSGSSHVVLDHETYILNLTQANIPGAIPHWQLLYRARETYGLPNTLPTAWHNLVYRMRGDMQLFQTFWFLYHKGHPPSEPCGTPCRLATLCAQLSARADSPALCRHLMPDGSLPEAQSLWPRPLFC
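Fluorogenic HMU-PC substrate (9 uM final) is turned over by placental ASM in 60 min at 37 C after a 10 min compound preincubation. Reaction ended by alkaline stop (pH 10), with fluorescence read at 386/447 nm.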
* = called active by the depositor; i = inactive; ? = inconclusive; nt = no result shown. Unless noted, the call rests on the fitted dose curve; in most records, active means well fitted curve in the direction sought with a large enough effect; inconclusive means small, poorly fitted or top-dose-only effect, or another doubt; inactive means no such curve, though single readings can be large; an effect the other way counts as inactive or inconclusive.

SMILES	KB-3-1 cytotox	SW480 rereplic	MCF10A rerep	Giardia killer	KB-V1 MDR tox	ASM inhibitor
CN(Cc1cccc2cnccc12)C(=O)CCc1nnc(CCc2ccccc2)o1	i	2%	21%	5	?	0%
COc1ccccc1-c1cc(NC=O)c2ncc(-c3ccc(F)cc3)n2c1	16µM*	nt	nt	nt	9.2µM*	nt
CCc1cc2c3c(c1)C1(C(=O)N3C(C)(C)C=C2C)C(C#N)=C(N)Oc2[nH]c(=O)[nH]c(=O)c21 (configuration not stated)	?	4.1µM*	?	5	?	4%
COc1cc(NC(=O)Cn2nc(C(F)(F)F)c3c2CCC3)cc(OC)c1OC	16µM*	nt	nt	nt	i	nt
O=C(Nc1cccc([N+](=O)[O-])c1)c1cccc(C(=O)Nc2cccc([N+](=O)[O-])c2)c1	i	6%	5%	-18	i	-6%
COc1ccc(N2C(=O)CC(Sc3nnnn3-c3ccc(F)cc3)C2=O)cc1 (configuration not stated)	i	10µM*	?	-2	i	-1%
O=C(Nc1ccc(N2CCCCCC2)cc1)c1ccccc1Cl	?	13µM*	6.5µM*	6	?	-3%
CCOc1ccc(N2C(=O)CC(NCCc3c[nH]c4ccccc34)C2=O)cc1 (configuration not stated)	i	2.9µM*	-1%	11	i	-2%
COCCNC(=O)CSc1nc2ccccc2c(=O)n1CCCC(=O)NCc1ccccc1	i	3%	0%	-13	16µM*	1%
Cc1ccc(NC(=O)/C(=C/c2cccc(Br)c2)NC(=O)c2ccco2)cc1	i	?	13%	-20	i	-1%
Cc1ccc2nc3c(cc(C(=O)NCC4CCCO4)c(=N)n3C(C)C)c(=O)n2c1 (configuration not stated)	i	nt	nt	nt	i	nt
O=[N+]([O-])c1ccc(S(=O)(=O)N2CCN(c3nc(-c4cccs4)nc4ccccc34)CC2)cc1	i	nt	nt	-4	i	nt
Cc1sc(NC(=O)c2ccco2)c(CN2CCN(c3ccc(F)cc3)CC2)c1C	i	1%	11%	-2	?	-1%
Cc1cc(Cl)n2c(nc3cc(F)c(F)cc32)c1C#N	7.3µM*	6.5µM*	?	3	5.8µM*	145%
CC(/C=C/c1ccco1)=N\NC(=O)C(O)c1ccccc1 (configuration not stated)	i	0%	23µM*	-4	i	4%
OCCCNc1cc(-c2ccnc(Nc3cccc(Cl)c3)n2)ccn1	?	?	?	-29	0.13µM*	9%
CC(C)(C)NC(=O)C(c1cccs1)N(C(=O)c1csnn1)c1cccc(F)c1 (configuration not stated)	i	?	-12%	3	i	5%
Cc1ccc(NC(=O)c2cc3ccccc3oc2=N)cc1	i	?	-1%	-3	i	7%
CCOC(=O)c1scc(-c2ccc(C)cc2)c1S(=O)(=O)N1CCN(c2ccccc2F)CC1	i	nt	nt	nt	i	nt
CCn1c(C)nc2cc(C(=O)N/N=C/c3cccc(OC)c3O)ccc21	i	1.6µM*	?	5	?	-1%
NCC1CCN(c2nc3ccccc3c3c2CCCC3)CC1	23µM*	?	?	-10	15µM*	3%
C/C(=N\Nc1nc2ccccc2[nH]1)c1ccc(Cl)s1	?	1%	?	0	21µM*	-3%
O=C(CSc1nnc(-c2ccccc2)c(-c2ccccc2)n1)NC1CCCCC1	i	nt	nt	nt	i	nt
CCn1c(-c2cc3c(C(F)(F)F)nn(C)c3s2)n[nH]c1=S	?	0%	11%	-4	10µM*	4%
CCOC(=O)[C@@H](CCc1ccccc1)N[C@H](C)C(=O)N1[C@H](C(=O)O)C[C@@H]2CCC[C@@H]21	i	-40%	12%	3	?	8%
SMILES	KB-3-1 cytotox	SW480 rereplic	MCF10A rerep	Giardia killer	KB-V1 MDR tox	ASM inhibitor
Cc1c(C(=O)Nc2ccccc2Cl)sc2ncnc(N(C)C3CCCCC3)c12	i	nt	nt	nt	i	nt
C#Cc1ccc([C@@H]2C=C(C(=O)NC3CC3)O[C@H](OCC)[C@H]2CCCO)cc1	i	0%	?	0	i	9%
COc1cccc(NC(=O)Cn2c(-c3nonc3N)nc3ccccc32)c1	i	nt	nt	nt	?	nt
COc1cc(C2CC(=O)c3cnc(N4CCN(CCO)CC4)nc3C2)cc(OC)c1OC (configuration not stated)	i	nt	nt	nt	?	nt
O=C1c2[nH]nc(-c3ccccc3O)c2C(c2cccc(Cl)c2)N1Cc1ccco1 (configuration not stated)	?	?	7.3µM*	-1	15µM*	?
CSc1nc2[nH]c(=O)n(O)c(=O)c2n1Cc1ccccc1	?	2.3µM*	?	-18	i	11%
OCCCNc1ncnc2sc(-c3ccccc3)cc12	i	?	13%	5	i	2%
Oc1ccc(Nc2nc3ccccc3nc2Nc2ccc(O)cc2)cc1	i	4.6µM*	1.5µM*	-2	?	-14%
CCn1c(=N)c(S(=O)(=O)c2ccccc2)cc2c(=O)n3ccccc3nc21	i	2%	6.5µM*	0	i	24%
Cc1ccc(N2CCN(C(=O)c3c(C)oc4ncn(CC(C)C)c(=O)c34)CC2)c(C)c1	i	nt	nt	nt	i	nt
O=C(Nc1ccccc1)C1=C[C@@H](C2CC2)C[C@@H](OCCCCO)O1	i	-11%	-8%	7	7.3µM*	2%
N#CCCn1nc(-c2ccccc2)cc1Nc1ccccc1NC(=O)C(F)(F)F	i	0%	-2%	-6	21µM*	-3%
Cc1ccc(S(=O)(=O)N2CCCCC2CCNC(=O)C(=O)NC2CC2)cc1 (configuration not stated)	i	4%	7%	-13	8.2µM*	2%
CCCN1Cc2cccc(C(=O)Nc3cc(Cl)ccc3C)c2C1=O	i	nt	nt	nt	i	nt
O=C(NCCCc1nc2ccccc2n1Cc1ccccc1Cl)C1CCCCC1	i	nt	nt	nt	i	nt
CCN(CC)c1nc(N)c(C#N)c(CC#N)c1C#N	i	-26%	?	34	?	-10%
COc1ccc(N2C(N)=C(C#N)C(c3cc(CN4CCOCC4)cs3)C3=C2CCCC3=O)cc1 (configuration not stated)	i	nt	nt	nt	?	nt
Fc1ccccc1NC(=S)N1CCN(c2ccccn2)CC1	i	10%	?	0	21µM*	-1%
COc1cc(NC(=O)N2CCC3(CC2)Nc2ccccc2-n2cccc23)cc(OC)c1OC	?	nt	nt	nt	i	nt
COc1ccc(CNCCC(c2ccc(OC(C)C)cc2)C(C)C)cc1OC (configuration not stated)	?	?	?	-6	5.2µM*	-6%
